Consider 14 compounds from PubChem BioAssay (Tox21).

Values joined by “and” are separate entries in the source; they are usually repeats but may differ in a detail not shown here. Equal entries are not always repeated. Inconclusive results are not listed. A number with no mark means an inactive call. Calls follow the shape of the dose curve; as a rule, active = well fitted activation curve with a large enough effect in the repeat runs; inconclusive = weak or mixed curves; inactive = no such curve, though single readings can be large or run the other way.
% is scaled to controls: 0 for no effect and ±100 for the full control effect.

In this assay the target is Nuclear receptor subfamily 1 group I member 2 (Rattus norvegicus) (UniProt Q9R1A7). The assay can be described thus: Rat pregnane X receptor (rPXR) activation by small molecules, qHTS assay (AID 1346983). Also: nearly all actives have a fitted effect of over 20% in size. Conditions: rPXR luciferase reporter cells, One-Glo luminescence, 24 h; max activation: active compounds read high. In outline: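 Luminescent readout (One-Glo luciferase, 30 min room temperature) followed 24 hr compound treatment at 37 C of rPXR cells plated 2,000 per well and preincubated 5hr; qHTS format with compounds delivered in DMSO.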
Nuclear receptor subfamily 1 group I member 2 (Rattus norvegicus), sequence (Q9R1A7 whole entry, looked up): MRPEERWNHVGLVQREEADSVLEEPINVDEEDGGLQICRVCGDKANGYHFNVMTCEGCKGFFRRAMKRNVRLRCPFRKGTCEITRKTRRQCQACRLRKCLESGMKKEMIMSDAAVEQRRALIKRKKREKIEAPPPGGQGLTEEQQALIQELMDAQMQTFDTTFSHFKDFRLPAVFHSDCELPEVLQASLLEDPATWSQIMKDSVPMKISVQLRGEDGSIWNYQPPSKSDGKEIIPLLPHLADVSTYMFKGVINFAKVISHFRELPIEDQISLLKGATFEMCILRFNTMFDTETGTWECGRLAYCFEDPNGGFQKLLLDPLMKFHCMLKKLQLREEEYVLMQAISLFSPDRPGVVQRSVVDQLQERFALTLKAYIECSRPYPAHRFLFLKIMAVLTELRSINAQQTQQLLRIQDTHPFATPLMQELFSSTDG
For orientation: In qHTS, concentration-response curves come from the screen itself.
In the case of `CC(O)[C@H]1CC[C@H]2[C@@H]3CC[C@@H]4C[C@@H](O)CC[C@]4(C)[C@H]3CC[C@]12C` (some centres undefined), the max activation was 2.94%.
Take `CC(C)(C)NC[C@H](O)COc1ccccc1C1CCCC1`: the max activation was -2.28%.
`OCCN1CCN(CC/C=C2/c3ccccc3Sc3ccc(Cl)cc32)CC1`: the max activation was -1.76%.
Consider `CN(C)CC/C=C1/c2ccccc2CSc2ccccc21`, for which the max activation was -3.65%.
Consider `CC(=O)c1ccc2c(c1)N(CCCN1CCN(CCO)CC1)c1ccccc1S2`, for which the max activation is -12.2%.
`CN1[C@@H]2CC[C@H]1CC(OC(c1ccccc1)c1ccccc1)C2` (some centres undefined): the max activation is -1.01% and 0.643% and -2.69%.
For `CC(CN(C)C)CN1c2ccccc2Sc2ccc(C(F)(F)F)cc21` (centres undefined), the max activation was 2.66%.
To `C[C@]12C=CC(=O)N[C@@H]1CC[C@@H]1[C@@H]2CC[C@]2(C)[C@@H](C(=O)Nc3cc(C(F)(F)F)ccc3C(F)(F)F)CC[C@@H]12` belongs -1.05%.
`CCC(=O)c1ccc2c(c1)N(CCCN1CCN(CCO)CC1)c1ccccc1S2`: the max activation was -17.5%.
As for `Nc1ccc(S(=O)(=O)Nc2ncccn2)cc1`, the max activation is -1.29%.
In the case of `CN(C)CCC=C1c2ccccc2C(C)(C)c2ccccc21`, the max activation was 6.91%.
`CCNC(=O)[C@@H]1CCCN1C(=O)[C@H](CCCN=C(N)N)NC(=O)[C@H](CC(C)C)NC(=O)[C@@H](Cc1c[nH]c2ccccc12)NC(=O)[C@H](Cc1ccc(O)cc1)NC(=O)[C@H](CO)NC(=O)[C@H](Cc1c[nH]c2ccccc12)NC(=O)[C@H](Cc1cnc[nH]1)NC(=O)[C@@H]1CCC(=O)N1`: the max activation was -27.8%.
Regarding `C[C@]12CCC(=O)C[C@@H]1CC[C@@H]1[C@@H]2CC[C@]2(C)C=CC[C@@H]12`, the max activation was -0.035%.
As to `COc1ccc2c(c1)OC(C)(C)C(c1ccccc1)C2c1ccc(OCCN2CCCC2)cc1` (centres undefined), the max activation is -6.65%.
